Measured values: publication PMC7862700, “An all-to-all approach to the identification of sequence-specific readers for epigenetic DNA modifications on cytosine”

Key:
Experiment in all cases: DAPPL (digital affinity profiling via proximity ligation, sequencing); 10 mM Tris-HCl pH 7.5, 50 mM NaCl, 1 mM DTT, 4% glycerol, room temperature, 30 min; GST-TFs on glutathione beads, 16-mer random dsDNA library, 0.1% formaldehyde crosslink after washing; high values mean tight binding
Details in all cases: protein: recombinant; tags: N-terminal GST; dsDNA, one strand shown
ERF = biological target: T1, ERF (Homo sapiens, UniProt P50548 1-548)
T1 sequence: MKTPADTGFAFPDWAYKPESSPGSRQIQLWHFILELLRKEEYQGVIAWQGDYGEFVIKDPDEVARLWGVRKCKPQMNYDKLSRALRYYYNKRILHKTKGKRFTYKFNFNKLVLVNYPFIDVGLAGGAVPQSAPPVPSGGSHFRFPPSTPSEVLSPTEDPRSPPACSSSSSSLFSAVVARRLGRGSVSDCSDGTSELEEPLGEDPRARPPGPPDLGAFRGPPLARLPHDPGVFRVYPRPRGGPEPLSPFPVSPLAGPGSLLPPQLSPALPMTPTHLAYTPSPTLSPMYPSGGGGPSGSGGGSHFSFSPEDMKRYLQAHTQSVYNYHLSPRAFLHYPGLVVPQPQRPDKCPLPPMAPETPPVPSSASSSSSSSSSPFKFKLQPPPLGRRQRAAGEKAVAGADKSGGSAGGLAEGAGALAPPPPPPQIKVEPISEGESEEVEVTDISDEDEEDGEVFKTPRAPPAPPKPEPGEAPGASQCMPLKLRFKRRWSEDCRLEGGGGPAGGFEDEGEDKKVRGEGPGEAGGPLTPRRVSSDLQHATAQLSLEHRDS
Procedure, shortened: (§1)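 Binding signal is each hexamer's read frequency for a factor divided by its frequency in the tag-only sample. The factors were GST-fused human transcription factors from yeast, captured on glutathione beads, DNA-barcoded and pooled with that sample. Pools were incubated with 200 nmole of a random double-stranded 16-mer DNA library in Tris/NaCl/DTT/glycerol buffer at room temperature for 30 min, then washed, crosslinked with 0.1% formaldehyde, proximity-ligated with BsaI/T4 ligase (1 h, 37 °C), PCR-amplified and sequenced on an Illumina NextSeq500.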

ETV3L = biological target: T2, ETV3L (Homo sapiens, UniProt Q6ZN32 1-361)
T2 sequence: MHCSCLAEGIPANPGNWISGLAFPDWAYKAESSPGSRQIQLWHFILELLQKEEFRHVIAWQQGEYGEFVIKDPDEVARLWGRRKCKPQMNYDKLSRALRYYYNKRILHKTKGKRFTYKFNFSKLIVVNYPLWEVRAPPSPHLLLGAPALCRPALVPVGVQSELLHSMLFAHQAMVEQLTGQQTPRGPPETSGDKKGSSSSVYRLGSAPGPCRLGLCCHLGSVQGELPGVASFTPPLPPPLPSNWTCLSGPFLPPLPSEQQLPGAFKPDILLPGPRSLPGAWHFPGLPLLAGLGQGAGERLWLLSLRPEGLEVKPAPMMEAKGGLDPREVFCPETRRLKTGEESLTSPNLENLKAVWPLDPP
Procedure, shortened: as §1

ETS2 = biological target: T3, ETS2 (Homo sapiens, UniProt P15036 1-469)
T3 sequence: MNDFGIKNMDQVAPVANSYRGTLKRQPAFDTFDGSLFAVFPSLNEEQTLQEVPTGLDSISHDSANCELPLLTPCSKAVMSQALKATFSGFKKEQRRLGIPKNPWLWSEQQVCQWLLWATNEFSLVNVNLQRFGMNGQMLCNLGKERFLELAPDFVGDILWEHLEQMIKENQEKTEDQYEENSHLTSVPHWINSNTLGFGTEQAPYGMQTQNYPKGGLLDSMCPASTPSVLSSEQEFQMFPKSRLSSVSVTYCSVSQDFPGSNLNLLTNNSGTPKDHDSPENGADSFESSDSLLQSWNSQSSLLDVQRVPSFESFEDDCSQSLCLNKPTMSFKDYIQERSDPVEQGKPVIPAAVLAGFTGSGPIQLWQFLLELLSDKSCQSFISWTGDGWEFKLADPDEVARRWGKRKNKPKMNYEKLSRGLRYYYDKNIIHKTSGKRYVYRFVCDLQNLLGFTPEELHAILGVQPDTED
Procedure, shortened: as §1

SPDEF = biological target: T4, SPDEF (Homo sapiens, UniProt O95238 1-335)
T4 sequence: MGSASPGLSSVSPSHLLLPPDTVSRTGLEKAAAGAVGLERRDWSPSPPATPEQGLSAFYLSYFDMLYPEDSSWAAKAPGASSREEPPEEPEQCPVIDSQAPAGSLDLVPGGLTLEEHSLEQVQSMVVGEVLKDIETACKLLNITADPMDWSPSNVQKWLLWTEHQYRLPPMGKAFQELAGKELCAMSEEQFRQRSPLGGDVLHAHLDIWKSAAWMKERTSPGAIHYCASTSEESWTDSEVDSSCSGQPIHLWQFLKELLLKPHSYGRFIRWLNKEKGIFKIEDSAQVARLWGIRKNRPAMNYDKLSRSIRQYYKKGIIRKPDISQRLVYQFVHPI
Procedure, shortened: as §1

ETV7 = biological target: T5, ETV7 (Homo sapiens, UniProt Q9Y603 1-341)
T5 sequence: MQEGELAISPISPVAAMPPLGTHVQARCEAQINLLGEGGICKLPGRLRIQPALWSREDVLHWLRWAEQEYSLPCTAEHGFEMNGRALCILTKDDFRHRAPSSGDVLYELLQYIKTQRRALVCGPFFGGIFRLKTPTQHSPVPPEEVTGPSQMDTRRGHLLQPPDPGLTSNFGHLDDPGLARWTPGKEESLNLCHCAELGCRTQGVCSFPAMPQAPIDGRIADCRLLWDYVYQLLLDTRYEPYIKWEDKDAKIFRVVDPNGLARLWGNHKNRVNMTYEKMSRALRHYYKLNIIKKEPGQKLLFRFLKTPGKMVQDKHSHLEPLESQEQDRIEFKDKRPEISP
Procedure, shortened: as §1

ELF5 = biological target: T6, ELF5 (Homo sapiens, UniProt Q9UKW6-2 1-255)
T6 sequence: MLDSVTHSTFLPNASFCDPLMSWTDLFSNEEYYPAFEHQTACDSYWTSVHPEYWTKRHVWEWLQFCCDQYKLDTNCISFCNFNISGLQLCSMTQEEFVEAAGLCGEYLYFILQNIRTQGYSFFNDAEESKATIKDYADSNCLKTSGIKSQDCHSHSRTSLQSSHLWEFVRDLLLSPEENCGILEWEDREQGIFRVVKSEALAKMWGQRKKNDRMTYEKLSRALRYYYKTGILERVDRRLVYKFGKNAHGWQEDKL
Procedure, shortened: as §1

ETV3 = biological target: T7, ETV3 (Homo sapiens, UniProt P41162-2 1-143)
T7 sequence: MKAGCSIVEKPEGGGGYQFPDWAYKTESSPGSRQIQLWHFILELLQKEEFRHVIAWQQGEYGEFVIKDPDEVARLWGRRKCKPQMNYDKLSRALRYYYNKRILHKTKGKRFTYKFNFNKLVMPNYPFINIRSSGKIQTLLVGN
Procedure, shortened: as §1

ETV6 = ETV6 (Homo sapiens, UniProt P41212 1-452)
Chain of ETV6 (P41212 whole entry): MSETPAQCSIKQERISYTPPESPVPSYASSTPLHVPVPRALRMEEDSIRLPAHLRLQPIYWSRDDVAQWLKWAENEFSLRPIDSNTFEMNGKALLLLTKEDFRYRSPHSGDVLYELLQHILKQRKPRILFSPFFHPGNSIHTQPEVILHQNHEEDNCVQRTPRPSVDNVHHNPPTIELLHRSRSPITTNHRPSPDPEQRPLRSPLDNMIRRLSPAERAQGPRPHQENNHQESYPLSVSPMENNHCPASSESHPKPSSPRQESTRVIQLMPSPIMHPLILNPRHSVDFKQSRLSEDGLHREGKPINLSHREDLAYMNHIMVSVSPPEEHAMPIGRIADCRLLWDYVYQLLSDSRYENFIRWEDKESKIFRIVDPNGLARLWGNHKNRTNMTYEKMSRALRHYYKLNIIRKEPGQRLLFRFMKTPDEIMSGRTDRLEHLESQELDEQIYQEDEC
Procedure, shortened: as §1

Sequence	binding signal (ERF)	binding signal (ETV3L)	binding signal (ETS2)	binding signal (SPDEF)	binding signal (ETV7)	binding signal (ELF5)	binding signal (ETV3)	binding signal (ETV6)
TTCACA	1.26 fold enrichment (6-mer frequency, TF over GST control)	1.21 fold enrichment (6-mer frequency, TF over GST control)	1.23 fold enrichment (6-mer frequency, TF over GST control)	1.25 fold enrichment (6-mer frequency, TF over GST control)	1.29 fold enrichment (6-mer frequency, TF over GST control)	1.12 fold enrichment (6-mer frequency, TF over GST control)	1.13 fold enrichment (6-mer frequency, TF over GST control)	1.13 fold enrichment (6-mer frequency, TF over GST control)
ACTCTA	1.56 fold enrichment (6-mer frequency, TF over GST control)	1.39 fold enrichment (6-mer frequency, TF over GST control)	1.39 fold enrichment (6-mer frequency, TF over GST control)	1.38 fold enrichment (6-mer frequency, TF over GST control)	1.34 fold enrichment (6-mer frequency, TF over GST control)	1.41 fold enrichment (6-mer frequency, TF over GST control)	1.48 fold enrichment (6-mer frequency, TF over GST control)	1.33 fold enrichment (6-mer frequency, TF over GST control)
ATATAT	1.51 fold enrichment (6-mer frequency, TF over GST control)	1.41 fold enrichment (6-mer frequency, TF over GST control)	1.39 fold enrichment (6-mer frequency, TF over GST control)	1.43 fold enrichment (6-mer frequency, TF over GST control)	1.29 fold enrichment (6-mer frequency, TF over GST control)	1.42 fold enrichment (6-mer frequency, TF over GST control)	1.41 fold enrichment (6-mer frequency, TF over GST control)	1.44 fold enrichment (6-mer frequency, TF over GST control)
GCTACG	1.29 fold enrichment (6-mer frequency, TF over GST control)	1.16 fold enrichment (6-mer frequency, TF over GST control)	1.11 fold enrichment (6-mer frequency, TF over GST control)	1.04 fold enrichment (6-mer frequency, TF over GST control)	1.23 fold enrichment (6-mer frequency, TF over GST control)	1.1 fold enrichment (6-mer frequency, TF over GST control)	1.05 fold enrichment (6-mer frequency, TF over GST control)	1.23 fold enrichment (6-mer frequency, TF over GST control)
CAACTA	1.24 fold enrichment (6-mer frequency, TF over GST control)	1.29 fold enrichment (6-mer frequency, TF over GST control)	1.3 fold enrichment (6-mer frequency, TF over GST control)	1.32 fold enrichment (6-mer frequency, TF over GST control)	1.24 fold enrichment (6-mer frequency, TF over GST control)	1.26 fold enrichment (6-mer frequency, TF over GST control)	1.2 fold enrichment (6-mer frequency, TF over GST control)	1.25 fold enrichment (6-mer frequency, TF over GST control)
GTAGCA	1.22 fold enrichment (6-mer frequency, TF over GST control)	1.04 fold enrichment (6-mer frequency, TF over GST control)	1.02 fold enrichment (6-mer frequency, TF over GST control)	1.08 fold enrichment (6-mer frequency, TF over GST control)	1.06 fold enrichment (6-mer frequency, TF over GST control)	1.1 fold enrichment (6-mer frequency, TF over GST control)	1.05 fold enrichment (6-mer frequency, TF over GST control)	1.03 fold enrichment (6-mer frequency, TF over GST control)
